Experimental data taken from PubChem BioAssay AID2401 (Southern Research Specialized Biocontainment Screening …, 2010).
Out of some 2,200 compounds screened, about 530 (24%) were called active. The list is a sample of the results. Entries with a potency or affinity are not part of this list. Unmarked numbers belong to inactive results.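 Rule for the calls: active = inhibition above a set limit at one or more concentrations of the dose series; inactive = inhibition under that limit at every dose.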

test: nmpC-GFP reporter counter-screen in S. Typhimurium, dose response, counter-screen for PhoP regulon inhibitor project, Salmonella Typhimurium, GFP fluorescence (AID 2401); details: 4 h; series mostly up to 150 µM; inhibition: at the top concentration;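 note: S. typhimurium with Mg-insensitive nmpC-GFP reporter grown at 10 µM Mg2+; drop in reporter fluorescence reflects general culture growth inhibition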

Row | SMILES | inhibition [%]
1 | COc1ccc(OC)c(NC(=O)c2ccccc2NS(=O)(=O)c2cccc3cccnc23)c1 | -10.6
2 | Nc1nnc(SCc2ccc3c(c2)OCO3)s1 | -26.3
3 | CCOC(=O)C(NS(=O)(=O)c1ccccc1)(C(F)(F)F)P(=O)(OCC(C)C)OCC(C)C (stereo not given) | -23.4
4 | c1ccc(-c2cc(CSc3nc4ccccc4[nH]3)on2)cc1 | 1.38
5 | Cc1ccc(N=Cc2sc(O)c3ccccc23)cc1 | -41.8
6 | N=c1sccn1CC(=O)Nc1ccccc1Oc1ccccc1 | -13
7 | O=C(NCCNc1ccc([N+](=O)[O-])cc1C(F)(F)F)c1ccc(F)cc1 | 31.5
8 | O=C(NCCNc1ccc([N+](=O)[O-])cc1C(F)(F)F)c1ccccc1F | -7.25
9 | O=C(NCC(=O)N(c1cccnc1)C(C(=O)NCc1ccco1)c1ccccc1)c1ccco1 (stereo not given) | 9.19
10 | COc1ccc(N2C(=O)[C@@H]3[C@H](C2=O)[C@H]2c4ccccc4C=CN2[C@@H]3C(=O)Nc2ccccc2)cc1 | 28
11 | CCCc1cc(C(=O)Cc2ccc(C(=O)OCC)o2)c(O)cc1O | 23.5
12 | CCOc1ccccc1NS(=O)(=O)c1ccc(Br)s1 | -23.1
13 | O=C(Oc1ccc(N(Cc2cccs2)C2=NS(=O)(=O)c3ccccc32)cc1)c1ccc(Cl)cc1 | 28.4
14 | COc1ccc2c(c1)CC/C(=C\Nc1ccc3c(c1)OCO3)C2=O | -15.1
15 | CCN(CC)CCNC(=O)c1cn(CC)c2cc(N3CCN(C(=O)c4ccco4)CC3)c(F)cc2c1=O | -18
16 | CN(C)CCNC(=O)c1ccc(COCC(F)(F)F)cc1 | -10.8
17 | COC(=O)COc1ccc(S(=O)(=O)Nc2ccccc2SC)cc1 | -26.3
18 | Cc1cc(CNC(=O)Nc2ccc3c(c2)OCO3)nn1C | -5.69
19 | O=C(NCc1cn2ccsc2n1)Nc1ccc(Cl)cc1 | -22.4
20 | Oc1ccc(Nc2nc(-c3cccs3)cs2)cc1 | 33
21 | CC(C)c1ccc(NC(=O)N(CCc2nc3ccccc3[nH]2)C2CCCC2)cc1 | -18.2
22 | O=C1C2C3c4ccccc4C(c4ccccc43)C2C(=O)N1c1cccc2cccnc12 (stereo not given) | -20.1
23 | Brc1ccc2cccnc2c1 | -23.6
24 | C/C(=N/Nc1nc(-c2ccccc2)cc(-c2ccc(F)cc2)n1)c1cccc(N)c1 | -5.41
25 | CC(=O)Nc1c(C#N)c(C(C)(C)C)cn1C | 1.65
26 | CCOc1cc(C2C(C(=O)OC)=C(C)N=C3SCCC(=O)N32)ccc1OC(C)=O (stereo not given) | -28.1
27 | O=C(NCc1ccc2c(c1)OCO2)c1ccc(-n2cnnn2)cc1 | -4.67
28 | CCCN1C(=O)SC(CC(=O)Nc2ccc(Br)cc2)C1=O (stereo not given) | 8.66
29 | CCn1c(C)cc(=S)c2ccccc21 | -47
30 | O=C(NCCCN1CCCC1=O)c1ccc(Cl)c(NS(=O)(=O)c2ccc(F)cc2)c1 | -14.2
